High-throughput results as filed in PubChem BioAssay.
HCV inh: HCV inhibition; Huh7.5.1 HCVcc-Cre infection, luciferase reporter, 44 h; Potency, µM (series often up to 41.8 µM), for inactives: top-dose activity change, negative = inhibition, most hits filed as inhibitors; 3.4% of 340,000 active; active means well fitted inhibition curve with a large enough effect; inconclusive means small, poorly fitted or top-dose-only effect, or another doubt; inactive means no such curve, though single readings can be large or run the other way; further: potency means the concentration at half of the fitted maximal effect
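Infectious HCVcc-Cre (~0.5 moi) was added to cells just after compound, with cells seeded 4 h earlier at 1,000 per well. Luciferase activity after 44 h culture reported infection; substrate was incubated 15 min at room temperature before reading.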
LASV entry inh: Lassa virus entry inhibition; 1.2% of 300,000 active; Lassa virus pseudotype entry inhibition, cell reporter; Potency, µM (series often up to 37.9 µM), inactives show top-dose activity change, negative = inhibition, hits mostly inhibitors; calls by dose curve; tested in HEK293 cells; further: potency means the concentration at half of the fitted maximal effect; nearly all actives have a fitted effect of over 50% in size
MARV entry inh: inhibitors of Marburg virus binding or cell entry; Marburg virus pseudotyped entry inhibition, cell reporter; Potency, µM (doses to about 37.8 µM), without a hit: top-dose activity change, negative = inhibition, usual class: inhibitors; 1.8% of 300,000 active; AID 540276; calls by dose curve; tested in HEK293 cells; further: potency means the concentration at half of the fitted maximal effect
HCMV antiviral: inhibitors of human cytomegalovirus | HFF cells, HCMV-luciferase reporter, 72 h; active compounds read low | activity change, negative = inhibition, % at 57.5 µM | 4.5% of 410,000 active | AID 1259415; in the data active means activity change below about -60%; inconclusive means no clear call, values can overlap the other calls; inactive means above about -39%
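Luciferase read-out from HCMV-luciferase-infected HFFs (MOI 1 PFU/cell) 72 h post infection at 37C; compounds added after 16 h cell attachment; activity normalized between buffer-only basal and Salinomycin (10uM) inhibitor controls.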
Vaccinia mCherry: vaccinia inhibition (mCherry reporter). Vaccinia virus mCherry reporter infection, fluorescence. 0.63% of 310,000 active. Potency, µM (series often up to 36.5 µM), without a hit: at the top dose activity change, negative = inhibition, hits mostly inhibitors; calls by dose curve; tested in A549 cells; further: potency means the concentration at half of the fitted maximal effect; nearly all actives have a fitted effect of over 35% in size
VACV Venus inh: inhibitors of vaccinia virus (Venus reporter). Vaccinia virus Venus reporter expression, fluorescence. Potency, µM (series often up to 36.5 µM), without a hit: top-dose activity change, negative = inhibition, actives largely listed as inhibitors. 0.46% of 330,000 active; calls by dose curve; tested in A549 cells; further: potency means the concentration at half of the fitted maximal effect; nearly all actives have a fitted effect of over 30% in size
Numbers without * were called inactive; i = inactive; ? = inconclusive; . = not tested or not shown; [ ] = remark or other dose. Hits are enriched below; roughly 7.8% of the tested compounds scored in any of these assays. On the % scale 0 is the no-effect control and ±100 the full control effect.

SMILES	HCV inh	LASV entry inh	MARV entry inh	HCMV antiviral	Vaccinia mCherry	VACV Venus inh
Nn1c(SCc2nc3ccccc3[nH]2)nnc1-c1ccccc1	-2%	-8%	-5%	-1	.	.
Cc1cccc(N2CCN(C(=O)CCc3nnc4n(CC(C)C)c(=O)c5ccccc5n34)CC2)c1C	.	.	21%[46.1 µM]	56	-25%	-6%
COc1ccc(Cl)cc1C(=O)NNC(=O)CSc1nncn1C	11%	14%[46.1 µM]	16%[46.1 µM]	-91*	-19%	12%
CC(C)C(NC(=O)c1ccoc1)c1nnc2n1CCN(Cc1ccc3c(c1)Cc1ccccc1-3)CC2 (stereo not drawn)	.	.	.	.	-7%	-3%
S=C(NCc1ccc2c(c1)OCO2)Nc1ccc(-c2nc3ccccc3[nH]2)cc1	?	-12%	?	-61*	-19%	-29%
COCc1c(C(=O)OCC(=O)c2c(N)n(CC(C)C)c(=O)n(C)c2=O)oc2ccccc12	?	-27%	-28%	-8	.	.
Cc1cnc(-n2ncc(C(=O)NCC(C)(C)N3CCOCC3)c2C)nc1-c1cccs1	.	.	.	.	-8%	10%
Cn1cc(C(C[N+](=O)[O-])c2ccccc2)c2ccccc21 (stereo not drawn)	?	.	.	9	.	.
OC(CCN1CCCCC1)(c1ccccc1)c1ccccc1	-2%[8.37 µM]	-20%	?	-81*	-1%	-9%
O=C(NCc1ccc2c(c1)CCN2C(=O)c1ccc(Cl)cc1)c1cccc(F)c1	.	-9%[46.1 µM]	.	-10	-14%	-20%
COc1ccc(N2C(=O)CSC(c3ccccc3)C2=O)cc1 (stereo not drawn)	17%	13%	-6%[46.1 µM]	-105*	-9%	-1%
CNc1nc(-c2ccc([N+](=O)[O-])cc2)cs1	-13%	18%	2%[46.1 µM]	-74*	.	-19%
CCN(CC)c1ccc(NC(=O)c2cc(OC)cc(OC)c2)c(C)c1	?	?	?	-85*	?	?
CCOC(=O)c1c(C)[nH]c(C(=O)N/N=C\c2ccccc2Cl)c1C	?	?	-27%	-99*	?	?
O=C(N/N=C/c1ccccc1O)C1CC(=O)N(c2ccc(Cl)cc2)C1 (stereo not drawn)	?	.	.	-79*	.	.
COCCNC(=S)Nc1cc(OC)c(NC(=O)c2ccco2)cc1OC	13µM*	6%	0%	-34	-20%	-8%
CC1Sc2ccc(S(=O)(=O)N3CCC(C(=O)Nc4ccc(Cl)cc4)CC3)cc2NC1=O (stereo not drawn)	?	.	.	-71*	.	.
CCOC(=O)c1ccc(NC(=O)c2ccc(C)c(S(=O)(=O)N3CCOCC3)c2)cc1	5µM*	?	2.8µM*	?	?	?
Cc1ccc(CN2CCSc3ccc(C(=O)NC4CCN(Cc5ccccc5)CC4)cc32)cc1	8.9µM*	?	?	-20	-15%	-19%
CCOc1ccccc1-c1nc(-c2ccc(-c3ccccc3)nc2OCC)no1	.	?	?	-5	-4%	-12%
CS(=O)(=O)Nc1cccc(-c2nccc(-n3ccnc3)n2)c1	.	.	.	.	6%	11%
CCC(C)NCC(=O)Nc1ccc(-c2nc3cc(NC(=O)CNC(C)CC)ccc3o2)cc1 (stereo not drawn)	13%	?	?	-84*	.	-15%
Cc1ccc2nc(/C(C#N)=C\c3cc(C)n(-c4cccc([N+](=O)[O-])c4)c3C)[nH]c2c1	2.2µM*	?	?	-12	.	.
Cc1c(C(=O)NCc2ccco2)cnn1-c1ncc2c(n1)-c1ccccc1CC2	.	.	.	.	-15%	-28%
Cc1sc2ncnc(N(C)Cc3ccco3)c2c1C	?	-13%	-6%	-71*	.	-18%
SMILES	HCV inh	LASV entry inh	MARV entry inh	HCMV antiviral	Vaccinia mCherry	VACV Venus inh
Cc1nnn(-c2nonc2N)c1C(=O)N/N=C/c1ccccc1O	5%	-6%	?	-14	?	?
COc1ccc(C(=O)CC(=O)c2ccccc2)cc1	-10%	?	-25%[46.1 µM]	38	i	-3%
CCN(CC)S(=O)(=O)c1cc(OC)ccc1N=Nc1ccc(O)c2ncccc12	5µM*	.	.	-97*	?	?
CC(=O)c1cccc(NS(=O)(=O)c2ccc(NC(=O)N3CCCCC3)cc2)c1	?	?	2.2µM*	-71*	-12%	-21%
CCN(CC)S(=O)(=O)c1ccc(OC)c(NC(=O)CSc2cc(C)ccc2C)c1	?	0.21µM*	?	-6	-10%	-21%
Cc1ccc(NC(=O)c2cc3c(s2)CCCC3)cc1S(=O)(=O)Nc1ccccc1Cl	?	11µM*	?	-82*	?	?
CC(C)CCN(C(=O)Cc1ccc(Cl)c(Cl)c1)c1c(N)n(Cc2ccccc2)c(=O)[nH]c1=O	10µM*	?	2%	-31	-8%	-14%
COc1ccc2c(c1)OC[C@H]1[C@H]2N2C(=O)[C@H](C)NC(=O)[C@@]2(C)[C@H]1c1ccccc1	0%	.	.	-91*	i	-7%
CCCN(CC(=O)Nc1ccccc1C)C(=O)c1ccc2ccccc2n1	-28%	2%	?	28	-7%	-23%
Nc1ncn(C2O[C@H](CO)[C@@H](O)[C@H]2O)c(=O)n1 (stereo partly drawn)	7%	.	.	.	.	.
COc1ccccc1/C=C/CN1CCCC(CCC(=O)NCc2ccc(F)c(F)c2)C1 (stereo not drawn)	?	-16%[46.1 µM]	?	?	-15%	-19%
CC12C=C(/C=C/c3ccc(C(F)(F)F)cc3)C(C)(C1)C(c1ccc(C(F)(F)F)cc1)CC2=O (stereo not drawn)	.	.	6%[14.2 µM]	.	.	.
COCCCN=C1NN=C(c2cc(C)n(Cc3ccccc3Cl)c2C)CS1	?	?	?	-65*	-4%	-28%
C/C(=N\NC(=O)CCCNc1ccccc1)c1ccncc1	15%	?	1%[46.1 µM]	-27	-2%	-7%
COCCCNC(=O)CC(c1cc(OC)c(OC)c(OC)c1)N1Cc2ccccc2C1=O (stereo not drawn)	.	23%[46.1 µM]	.	7	1%	4%
CC(C)OC(=O)C1C(=O)CC(C)(O)C(C(=O)OC(C)C)C1c1ccc(F)cc1 (stereo not drawn)	8%	-1%	-3%	?	i	-23%
Cc1nc(-c2ccc(F)cc2)sc1CCNC(=O)C(=O)Nc1ccc2c(c1)OCCO2	.	9%[46.1 µM]	.	16	-21%	-12%
CCOc1ccccc1NC(=O)CCc1c(C)nc2cc(-c3ccccc3)nn2c1C	.	-2%[46.1 µM]	9%[46.1 µM]	-30	-11%	-2%
O=C(NCC1CCCO1)C(=Cc1cccc([N+](=O)[O-])c1)C(=O)NCC1CCCO1 (stereo not drawn)	?	?	12µM*	-99*	13µM*	?
COc1ccc(/C=C/c2nc(C#N)c(NCCc3ccccc3)o2)cc1OC	.	-8%[46.1 µM]	6%[46.1 µM]	18	-3%	6%
O=C(c1ccco1)N1CCN(C(=S)Nc2cccc([N+](=O)[O-])c2)CC1	-18%	?	?	-69*	i	-11%
